KLK7 zymogen act = activators of human kallikrein-7 zymogen; activation, % at 7 µM; purified proKLK7, EDANS-DABCYL substrate fluorescence; 100% is mature enzyme control, 0% vehicle; P49862; 370,000 compounds, 0.9% hits; AID 652039;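 active = activation above the mean of all tested compounds plus 3 SD, computed per campaign excluding outliers beyond control limits, cut at about 13% in these data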
FGF22 binding = binders of recombinant human FGF22 by thermal shift | AID 651658 | SYPRO orange fluorescence; percent of sucrose octasulfate shift, DMSO zero | 340,000 compounds, 1.5% hits | activity (Tm shift, normalised), % at 9.99 µM | Q9HCT0;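 active = mean Tm shift, scaled 0 neutral to 100 positive control, at about 1.3% or above, every replicate too, limit read from the data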
Target sequence (Q9HCT0 whole entry, looked up): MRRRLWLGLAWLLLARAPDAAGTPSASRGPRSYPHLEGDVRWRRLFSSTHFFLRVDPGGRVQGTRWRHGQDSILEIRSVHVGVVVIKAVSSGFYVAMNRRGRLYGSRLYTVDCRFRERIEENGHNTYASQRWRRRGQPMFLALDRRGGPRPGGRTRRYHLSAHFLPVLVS
ADAM10 inh = inhibits human ADAM10; O14672; inhibition, % at 7 µM; recombinant ADAM10, EDANS/DABCYL FRET peptide cleavage, 3 h; 370,000 compounds, 0.62% hits; AID 720582;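 active = inhibition above a per-campaign cutoff equal to the mean of compounds falling between control-based bounds plus 3 SD, cut at about 20% in these data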;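 also: 0% = DMSO wells while the 100% control is not disclosed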
Target sequence (O14672 214-748 limits assumed): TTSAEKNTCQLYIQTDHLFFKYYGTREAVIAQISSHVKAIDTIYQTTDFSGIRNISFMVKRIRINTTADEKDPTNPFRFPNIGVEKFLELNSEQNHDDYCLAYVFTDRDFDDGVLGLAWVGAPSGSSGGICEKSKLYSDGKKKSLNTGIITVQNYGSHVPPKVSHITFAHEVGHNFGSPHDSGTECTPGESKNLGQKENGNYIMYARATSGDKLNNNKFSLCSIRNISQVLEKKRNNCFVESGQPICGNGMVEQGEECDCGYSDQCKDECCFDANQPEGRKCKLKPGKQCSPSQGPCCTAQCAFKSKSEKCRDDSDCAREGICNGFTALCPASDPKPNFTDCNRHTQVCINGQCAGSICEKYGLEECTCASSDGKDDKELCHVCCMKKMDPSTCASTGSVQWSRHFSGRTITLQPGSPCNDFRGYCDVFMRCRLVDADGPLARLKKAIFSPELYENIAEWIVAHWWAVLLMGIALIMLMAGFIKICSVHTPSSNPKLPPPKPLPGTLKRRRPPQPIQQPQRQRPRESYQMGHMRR
ADAM17 inh = inhibits human ADAM17. P78536. recombinant ADAM17, EDANS/DABCYL FRET peptide cleavage. inhibition, % at 6.95 µM. 370,000 compounds, 0.83% hits. AID 720648;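 active = inhibition above the mean of compounds lying between control limits plus 3 SD, set per campaign, cut at about 8.5% in these data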;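 also: 0% = DMSO-only wells as the low control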
Ecoli rRNA inh = inhibits bacterial ribosomal RNA function over humanized ribosomes | 350,000 compounds, 1.6% hits | GFP signal change (wild-type ribosome), % (no concentration beside the values) | E. coli WT GFP vs humanized-ribosome RFP mutants, fluorescence, 24 h; stronger effect = lower value; DMSO median 0, no signal -100;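 active = significant combined selectivity score with lowered wild-type GFP, culture density cut under 30%, mutant RFP and density less affected; inactive = any of these conditions unmet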
Active calls of the source: *; i = inactive; · = no result shown. Hits are enriched below; roughly 3.8% of the tested compounds scored in any of these assays.

SMILES | KLK7 zymogen act | FGF22 binding | ADAM10 inh | ADAM17 inh | Ecoli rRNA inh
C[C@@H]1CN([C@@H](C)CO)C(=O)Cc2cc(NC(=O)CCCCCC(=O)Nc3ccccc3N)ccc2O[C@H]1CN(C)CC1CC1 | · | 0.0 | · | · | 3.6
COc1ccccc1Nc1nc(C)c(C(=O)Nc2ccccc2)s1 | 1.2 | · | -18.2 | -4.5 | -32.2*
COc1ccc(CCCc2n[nH]c(=S)o2)cc1C | -0.2 | 43.2* | 11.3 | -4.5 | -10.1
S=c1nc(C2COc3ccccc3O2)[nH][nH]1 (centres undefined) | -0.3 | 43.3* | 0.8 | -2.8 | 2.0
Cc1ccc(-c2cc(C(=O)Nc3c(C)n(C)n(-c4ccccc4)c3=O)[nH]n2)c(O)c1C | -0.3 | 40.9 | 1.8 | -0.2 | -19.5*
CC(C)NC(=O)N(C)C[C@H]1Oc2c(NC(=O)Nc3cccc4ccccc34)cccc2C(=O)N([C@H](C)CO)C[C@H]1C | · | -1.0 | · | · | 0.7
CNC(=O)C[C@H]1CC[C@H]2[C@@H](COc3ccc(NC(=O)Nc4ccc(C)cc4)cc3C(=O)N2C)O1 | · | 0.4 | · | · | -1.3
C=CC[C@@H](CC(=O)N(CCO)Cc1ccccc1)C(=O)N[C@@H](C)COC(=O)[C@@H](CC=C)Cc1ccc(F)cc1 | 0.2 | -0.2 | 12.8 | 1.9 | 3.9
FC(F)(F)Oc1ccc(NC(=S)Nc2ccccc2N2CCOCC2)cc1 | 0.0 | 0.0 | -3.1 | -2.1 | -50.6*
COCC(=O)Nc1ccc2c(c1)[C@@H]1C[C@H](CC(=O)NCc3ccccc3OC)O[C@H](CO)[C@@H]1O2 | · | -0.2 | · | · | -3.9
N=c1sccn1CC(=O)Nc1ccc(SC(F)F)cc1 | 0.5 | 43.4* | -2.4 | -1.2 | ·
CCCC#Cc1ccc2c(c1)[C@H]1[C@H](CCN1C(=O)C1CCCCC1)[C@@H](CO)N2 | · | · | · | · | -3.9
Cc1ccc(NS(=O)(=O)c2ccc(NC(=O)C3CC3)cc2)cc1C | 0.3 | 0.0 | -1.6 | -0.9 | -23.6*
Cc1cccc(C2C3=C(Nc4[nH]n(-c5ccccc5)c(=O)c42)c2ccccc2C3=O)c1 (centres undefined) | 0.0 | -0.6 | 16.4 | 9.8* | -38.0*
Clc1ccc(-c2cc(C3CCNCC3)[nH]n2)cc1 | 0.0 | 43.0* | -3.1 | -2.3 | -53.2
O=C(COc1ccccc1/C=C1/NC(=O)NC1=O)Nc1ccccc1 | 0.0 | 0.3 | 6.3 | 0.2 | -26.2*
COC(=O)c1cc(COc2ccc3ccc(=O)oc3c2)c(C)o1 | -1.1 | · | -166.2 | -48.6 | ·
Cc1ccc(-c2cc(C(=O)Nc3c(C)n(C)n(-c4ccccc4)c3=O)[nH]n2)c(O)c1 | -0.5 | · | 7.9 | 5.3 | ·
O=C(O)C[C@H]1C[C@H]2c3cc(NC(=O)Nc4ccc(F)cc4)ccc3O[C@H]2[C@H](CO)O1 | · | 0.1 | · | · | 2.1
O=C(Nc1ccccc1F)N[C@@H]1CC[C@H](CCNS(=O)(=O)c2ccc(F)cc2)O[C@H]1CO | · | 0.4 | · | · | 0.2
Cc1ccc(-c2nc3ccc(NS(=O)(=O)c4ccccc4)cc3[nH]2)o1 | -15.2 | 0.6 | -31.2 | -11.1 | -31.9*
CCCNC(=O)OCc1cccnc1Sc1ccc(C)cc1 | 0.7 | 42.9* | 11.6 | 7.4 | -28.8
CCN(c1ccc(OCC(=O)OCC(=O)c2c(N)n(C)c(=O)n(C)c2=O)cc1)S(=O)(=O)c1ccccc1 | 0.6 | -0.1 | 0.2 | -2.3 | -15.0*
CCOC(=O)c1cc2sccc2n1CCCN1C(=O)c2ccccc2C1=O | 0.0 | 0.3 | 12.0 | 2.1 | -28.1*
CSc1ncccc1C(=O)NCC1CCCCC1 | 0.2 | -0.1 | 1.9 | -0.6 | 15.5
SMILES | KLK7 zymogen act | FGF22 binding | ADAM10 inh | ADAM17 inh | Ecoli rRNA inh
O=C(N/N=C/c1ccc(Cl)cc1Cl)c1ccc2nc[nH]c2c1 | 0.0 | 0.0 | -1.8 | -1.6 | -17.5*
C[C@@H]1CCCCO[C@H](CN(C)C(=O)Nc2ccc(F)cc2)[C@@H](C)CN([C@@H](C)CO)C(=O)c2cc(N(C)C)ccc2O1 | · | · | · | · | -0.1
COc1cccc(NC(=O)N[C@H]2C=C[C@@H](CC(=O)Nc3ccccc3)O[C@H]2CO)c1 | · | 0.0 | · | · | -1.0
COc1ccc(NC(=S)N=Nc2c(O)[nH]c3ccccc23)cc1 | -0.1 | -0.1 | 5.5 | 0.9 | -47.2*
COC(=O)C1SCC2C(=O)N(Cc3ccccc3)CC(=O)N21 (centres undefined) | 0.5 | 43.1* | -4.5 | 0.2 | 22.9
Cc1cccc(NS(=O)(=O)c2ccc3[nH]c(=O)[nH]c3c2)c1C | 0.3 | 0.0 | -5.8 | -5.1 | -2.3
O=C(C[C@H]1C[C@@H]2c3cc(NS(=O)(=O)c4ccc(F)cc4)ccc3O[C@@H]2[C@H](CO)O1)N1CCCCC1 | · | 0.3 | · | · | 1.7
O=C(NCC1CCCO1)C1CCN(C2CCN(Cc3ccco3)CC2)CC1 (centres undefined) | 0.8 | 43.6* | -1.0 | -1.1 | 14.7
CCN(CC)C(=O)CN1C(=O)c2cccc3cccc(c23)C1=O | 1.1 | 43.1* | -342.9 | -117.1 | 1.2
O=C(O)CSc1nc2ccccc2[nH]1 | 0.0 | · | 0.5 | 0.4 | ·
O=C1OC(NCc2cccnc2)(c2ccc(Cl)cc2)c2ccccc21 (centres undefined) | 0.4 | 0.2 | -1.2 | -2.5 | -34.8*
COc1ccc(/C(N)=N/OC(=O)Cc2ccc(OC)c(OC)c2)cc1 | -0.1 | 0.0 | -0.1 | -2.2 | -26.0*
CCN(c1ccc(OC)cc1)S(=O)(=O)c1cc(-c2cc(C)no2)ccc1OC | 0.6 | -0.2 | 14.5 | 3.1 | -31.0*
C[C@@H]1CN([C@H](C)CO)C(=O)c2cccc(NS(C)(=O)=O)c2O[C@@H]1CN(C)Cc1ccc(Cl)c(Cl)c1 | · | -0.1 | · | · | -4.9
Cc1ccc(C)c(OCC(=O)NNC(=O)c2ccc(NC(=O)C3CC3)cc2)c1 | -0.2 | 0.1 | -2.8 | -1.4 | -36.8*
COc1ccc(S(=O)(=O)N[C@H]2C=C[C@H](CC(=O)N3CCC(Cc4ccccc4)CC3)O[C@@H]2CO)cc1 | · | -0.4 | · | · | -15.0
Cc1cc(Oc2ccccc2)nc(N)n1 | -0.5 | · | 2.6 | 1.8 | ·
CCCC(=O)N1CC2(CCN(C(=O)NC(C)C)CC2)c2c(n(C)c3cc(OC)ccc23)[C@@H]1CO | · | · | · | · | -2.5
Cc1cc(Br)ccc1OCC(=O)NNC(=O)c1ccc(NC(=O)C2CC2)cc1 | 0.0 | 0.2 | -2.8 | -1.4 | 14.4
Cc1cc(C)nc(NC(C)(C)C(=O)O)n1 | 0.2 | 44.0* | 0.0 | -1.7 | 1.6
CCn1c(SCC(=O)Nc2ccc(Cl)cc2)nc2nc3c(cc2c1=O)CCCC3 | -0.2 | · | -2.8 | -2.4 | ·
O=C(Cc1ccc(F)cc1)NC1CCSC1=O (centres undefined) | -0.3 | 43.0* | 0.2 | -2.1 | 15.6
COc1ccccc1CNC(=O)C[C@@H]1C[C@H]2c3cc(NC(=O)CC4CC4)ccc3O[C@H]2[C@@H](CO)O1 | · | 0.0 | · | · | -2.0
ClC1(Cl)CC1CSc1nc2ccccc2[nH]1 (centres undefined) | 0.0 | 0.7 | 6.2 | -1.8 | -27.5*
